Results taken from the supplement of paper PMC6555819.

Key:
Assay in all cases: PBM binding z-score (relative to random genomic background probes); higher = stronger binding; sequences stand for … in GC…GCGATTGACAGCGTAGAATGAAGG
[1] = test system: RARb homodimer (NR concentration 270 nM)
Summary of the method: (§1)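 Regression normalization was applied to scanned fluorescence from custom Agilent 4×180K protein-binding microarrays. Before scanning, arrays were incubated 1 h with ligand-free nuclear receptor dimers, and binding was detected with antibodies against each partner (one per run). Binding z-scores use the random background probes as reference.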

[2] = test system: RARg:RXRa (NR concentration 270 nM, RXRa partner concentration 90 nM)
Summary of the method: as §1

[3] = test system: RARg homodimer (NR concentration 270 nM)
Summary of the method: as §1

[4] = test system: RXRa DBDmut IVT, anti-RXR (DBD mutation: RXRa K156A/R161A, NR concentration 90 nM)
Summary of the method: as §1

[5] = test system: RXRa homodimer (NR concentration 180 nM)
Summary of the method: as §1

[6] = test system: THRa:RXRa (NR concentration 90 nM, RXRa partner concentration 90 nM)
Summary of the method: as §1

[7] = test system: THRa homodimer (NR concentration 90 nM)
Summary of the method: as §1

[8] = test system: VDR:RXRa (NR concentration 270 nM, RXRa partner concentration 90 nM)
Summary of the method: as §1

[9] = test system: VDR homodimer (NR concentration 270 nM)
Summary of the method: as §1

Sequence	PBM binding z-score [1]	PBM binding z-score [2]	PBM binding z-score [3]	PBM binding z-score [4]	PBM binding z-score [5]	PBM binding z-score [6]	PBM binding z-score [7]	PBM binding z-score [8]	PBM binding z-score [9]
TTACGAAGGTGAGCTGAGGTCGTTGATCCAACTC	1.6	1.37	1.23	0.439	1.27	4.56	1.78	4.16	2.57
TCTAGATGGTCAAAGGTCACACACTCGAAATGCG	4.98	7.31	5.87	1.9	8.64	3.96	1.9	5.33	2.51
ATATGTAGGGTAAGGGTCATTCAGGTTGGTTCGC	4.19	4.59	3.27	2.16	5.38	3.68	2.68	5.59	5.02
TCATATCGGTAAACAGGTGAAAGTCCGTAAGTTA	0.664	0.475	0.211	1.26	0.834	0.552	0.248	0.935	0.533
AGAACGAGGCCAATGAGTTGATAGCACGGGTGGC	0.127	0.169	0.718	1.01	0.286	0.223	0.00356	3.09	1.71
AGAATGAGGTTACCAAAGATAAGGGAAACGCTTG	0.456	1.85	1.54	1.02	2.18	2.55	0.618	1.07	0.393
TAGCCTAGGTCATTGGGCCAGTAAAGTACGCATC	2.78	3.91	4.25	1.61	3.1	2.69	0.775	2.08	1.48
CCTATTAGTTGACCATAAGTGCAACCGAAGCTCG	1.59	0.741	0.841	1.18	0.751	0.954	1.18	1.31	1.81
TCATATAGGTAAAGGAGAAAGTCGAACGATATGA	-0.643	0.547	0.358	0.825	0.676	-0.227	-0.866	0.392	-0.11
TTACCAAGGTGAAGGTAGTTGATCCCTCTGTAGA	0.8	0.328	0.323	-0.443	0.761	1.84	0.575	0.0573	-0.396
GCTTGTAGATCAAGGTAAAGAAAGACTAAGCTAA	-0.851	-0.145	-0.335	-0.256	-0.197	0.48	-0.807	-0.118	-0.505
CCTACTGGGCCATCAGTTCATTGATATCAACGTT	0.932	0.31	0.439	0.88	-0.0335	0.411	0.333	1.13	3.3
TCTTGTAGATCAAAGGTTAAAAAAGCCGAAGCCT	1.22	1.79	0.557	0.941	3.35	1.44	-0.334	1.64	0.177
CCTCGGAGGACAACAGGAGGTCGGAGCTGCCAGA	1.42	1.08	1.36	0.0321	0.223	1.35	0.0235	-0.0445	0.16
CCTACTGGGCCAAAAAGGTCAGTGATGCCGATAA	4.09	3.5	3.5	-0.472	2.87	2.11	0.0212	2.91	0.295
CCTTACGGGTCACTCCAGGTTATTGCATCGGAGT	3	4.17	3.98	1.4	3.97	4.94	0.878	4.46	1.95
TGAATGAGGTAATAAGATCAGGGAACGTTGCAAA	-0.532	0.204	0.306	-1.15	0.365	0.991	-0.205	-0.334	-0.404
GCTAGCAGGCCATTTGGGGCACTCAATGACGGGC	-0.0146	-0.154	0.3	-0.299	-0.112	0.771	-0.695	-0.555	-0.274
TGATATAGGTAAAAGGTGAAAGTCGGTGTGGTAA	2.03	1.86	1.13	-0.0828	2.92	1.8	0.423	1.33	0.42
CCAGACAGGTGAAAGGTAACTCAGTCTGGTACGC	0.781	1.39	0.817	0.137	2.13	0.824	-0.156	0.989	-0.251
ATCTCTAGGTAAAGCTCAGTGAAAGATCGATAGA	-0.225	0.103	0.259	-0.165	-0.128	0.19	-0.0384	-0.295	-0.271
GCGACTGGGGCAAACCAGGTTACCATAAGGTTGG	1.29	0.596	0.516	-0.486	0.616	3.93	0.684	0.416	-0.202
GGAACGAGGGCAAGCTGATAGCAGAGTTTGATGG	0.957	1.17	1.95	1.68	0.6	0.878	-0.593	0.0958	1.03
TGTTGTAGATCAAAGGTTAAGAAAGCCGAAGCCT	1.46	2.08	1.36	-0.391	2.85	1.34	-0.597	1.44	-0.249
ATCGAAAGGTCGAGGTGAGTATTGAGAAAGGGAA	3.11	4.2	3.88	0.619	4.12	2.93	0.768	2.46	0.377
TTACCAAGGTGAAAGGTCGTGGATGCACGCCTTG	2.98	5.09	2.53	0.256	6.85	3.45	0.939	3.28	0.435

Sequence	PBM binding z-score [1]	PBM binding z-score [2]	PBM binding z-score [3]	PBM binding z-score [4]	PBM binding z-score [5]	PBM binding z-score [6]	PBM binding z-score [7]	PBM binding z-score [8]	PBM binding z-score [9]
GCTAGCAGGCCATTTGCGTCACTCAATGACGGGC	-0.848	-0.404	-0.336	-0.115	-0.347	-0.649	-0.795	-0.801	-0.529
GCTGCTAGGTCAACTGATGGTCAGCTCAAGCTCG	3.67	5.5	5.38	1.62	2.96	3.09	1.25	1.59	0.00206
GCGGCTAGGTCAGGTTGGTCAGCTAACGGGTACG	2.8	2.47	3.36	0.271	1.07	1.85	0.788	0.482	0.247
AGAACGAGGGCAATGAGTTGCTAGCACGGGTGGC	0.949	0.847	1.24	1.67	0.545	0.677	-0.316	3.91	1.49
CCGCCTGGGGCATAAGGTTACCATAAGCCAGCCC	1.94	1.82	1.11	-0.905	1.07	1.99	1.33	0.151	-0.126
CAAACTATGTCAAAGGTCAAAGTCGAGCCAACCA	5.04	7.01	6.39	1.75	8.43	3.81	1.14	5.41	2.88
ATCTCTAGGTACGACTCAGTTCAGTGAAGAACGC	0.848	0.255	0.331	1.19	0.123	0.879	0.878	1.28	2.02
CGCCCAAGGTCAGAGAGGTCAGTGAATGCCGAGT	5.43	6.31	6.93	3	5.42	4.15	2.33	7.36	5.31
ATATGTAGGTTAGTTGGGGTCATTCAGACTAGGC	3.96	4.34	2.99	2.64	6.03	5.13	3.99	6.27	5.97
CGTCCAAGGTCAGAGAGGTCAGCGAATGCCGAGT	5.53	6.82	7.65	3.12	6.52	4.47	2.86	7.48	5.7
ATATGTAGGTTAGATGGGGTCATTCAGACTAGGC	3.8	4.06	2.93	2.39	5.63	5.15	3.28	6.54	5.95
TGTCAAAGTCCAAAGGTAACGTAAGTATCCACAC	1.08	1.64	1.23	0.368	0.946	1.11	-0.182	0.386	0.0854
CCGACTGGGGCAAAGGCTACCATACTCAGTACGA	0.592	0.577	0.501	-0.632	0.387	-0.182	-0.604	-0.358	-0.299
CCCACTGGGCCATCAGGTCATTGATATCAACGTT	2.77	2.09	1.65	-0.268	1.3	3.22	3.16	1.89	1.66
CCGACTGGGGCAAAGTTTACCATACTCAGTACGA	0.876	1.01	1.06	1.29	0.757	0.304	-0.108	0.062	0.435
ACTATTAGTTGACGTAGGGCAACCGATACGACGC	0.993	0.445	0.82	0.582	0.328	0.925	-0.0539	0.19	0.159
CGTCCAAGGTCAATGCTAGGTCAGGGAAAGCATT	4.99	7.46	6.5	3.47	5.08	4.67	3.21	4.75	2.33
AGAATGAGGCTAAGATCAGGGAAACAGAATACAT	0.17	0.222	0.265	-0.309	-0.046	0.533	0.04	-0.231	-0.208
TCTCGGAGGACACGATAGGTCAGAGCTCGACATC	3.02	2.49	3.18	0.695	1.43	2.47	0.393	0.769	0.242
CATAGAGGGTCAGCTAGGCCAGAGTAGGGACGGC	3.06	3.83	4.33	0.356	3.3	2	0.171	2.69	0.395
GCAGACAGCTGAAACGCAGGTAACTCAGGGTGGC	-0.98	-0.584	-0.685	-0.772	-0.453	0.284	-0.483	-0.826	-1.05
ACAGACAGGTGATTGAAGGTAACTCAGCTGGACG	-0.184	0.204	0.419	-0.0738	0.195	1.92	-0.247	-0.21	-0.308
ATACCAAGGTGATCGGGAGGTCGTTGATACTAAC	1.96	2.79	0.879	0.167	1.44	2.58	1.27	2.58	1.99
TCCAGTAGGTTACCAATGGGGCATTCAGCTTTCT	0.751	1.45	0.608	0.663	0.815	0.145	-0.653	0.0983	-0.528
TCTGCTAGGCCAACGATGGTCAGCTAATCTGCTA	0.00128	-0.269	0.329	-0.26	-0.518	-0.441	-1.26	-0.596	-1.49
CATACAGGGTCAGCTAGGCCAGAGTAGGGACGGC	3.14	4.44	4.26	1.44	4.42	3.1	0.753	3.8	1.32
